Assay results reported in PubChem BioAssay (NCI).
About 83,000 compounds went through this panel and 20% of them were active in at least one assay; those are over-represented in the sample as a whole.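 Results are percent growth after 48 hours of single-concentration exposure. 100 means growth as in untreated cells, lower positive values show inhibition; negative values down to -100 show cell death.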 Calls of active or inactive are those of the source. Rule for the calls: active = growth percent below 10; inactive = the rest.

Test system: SNB-75 CNS
Assay: NCI-60 one-dose screen, 48 h (100 = growth as untreated, 0 = no growth, -100 = all killed)
Settings: 10 µM unless noted

| Structure (SMILES) | growth |
| --- | --- |
| C=C(C=O)[C@@H]1CC[C@]2(C)[C@H](CC=C3[C@H]4[C@@H](C)[C@H](C)CC[C@]4(C(=O)OC)CC[C@]32C)[C@@]1(C)CCC#N | 67.6% (inactive) |
| c1ccc(C(c2nc3ncncc3[nH]2)N2CSc3nc4ncncc4n3C2)cc1 (stereo not drawn) | 45% (inactive) |
| Cc1occc1-c1nc2s/c(=C/c3ccc(-c4cc(C(F)(F)F)ccc4Cl)o3)c(=O)n2n1 | 97.5% (inactive) |
| CNCc1cccc2c1OCCCCCCC(C)(O)CC(C)(C)S(=O)(=O)c1ccc(cc1)-c1cnc(N)c(n1)C(=O)N2 (stereo not drawn) | 84% (inactive) |
| CCOC(=O)c1c(N)c(C#N)cn1-c1cc(OC)c(OC)c(OC)c1 | 92.7% (inactive) |
| C=C(C=O)[C@@H]1CC[C@]2(COC(C)=O)CC[C@]3(C)C(CC[C@@H]4[C@@]5(C)CC[C@H](OC(C)=O)C(C)(C)[C@@H]5CC[C@]43C)[C@@H]12 (stereo partly drawn) | 32.1% (inactive) |
| Cc1ccc(S(=O)(=O)N(CC[C@@H]2C[C@H]2c2cc3ccccc3o2)S(=O)(=O)c2ccc(C)cc2)cc1 | 89% (inactive) |
| COC(=O)c1ccc(NC2=C/C(=N/S(=O)(=O)c3ccc(C(=O)O)cc3)c3ccccc3C2=O)cc1 | 172% (inactive) |
| CC1(C)CC[C@]2(C(=O)O)CC[C@]3(C)C(=CC[C@@H]4[C@@]5(C)CC/C(=N\OCCC#N)C(C)(C)[C@@H]5CC[C@]43C)[C@@H]2C1 | 53.4% (inactive) |
| CCOC(=O)c1c(Nc2ccccc2)nn2c(-c3ccccc3)ccnc12 | 67.1% (inactive) |
| Cc1cc(C)c2sc(=O)n(Cc3nnc(SCCC(=O)O)o3)c2n1 | 103% (inactive) |
| Cc1ccc(NC(=O)N[C@@H](Cc2cc(F)cc(F)c2)C(=O)NC2C(=O)N3C[C@H](O)C[C@H]3C(=O)N3CCCC[C@H]3C(=O)N[C@@H](CO)C(=O)N3C[C@H](C)C[C@H]3C(=O)O[C@H]2C)c(F)c1 (stereo partly drawn) | 27.4% (inactive) |
| C#C[C@]1(O)CC[C@H]2[C@@H]3CC=C4c5sc(-c6ccc7c(c6)OCO7)nc5CC[C@]4(C)[C@H]3CC[C@@]21C | -3.43% (active) |
| CCCn1cnc2c(c1=N)C(c1ccc(F)cc1)c1sc3c(CC)cccc3c1O2 (stereo not drawn) | 14.8% (inactive) |
| O=C(NCCn1ccnc1)c1ccc(-c2nc3ccc4[nH]ncc4c3c3c2CCCC3)cc1 | 52.6% (inactive) |
| NS(=O)(=O)c1ccc(-n2cc(CN3CCCCC3)nn2)cc1 | 92.8% (inactive) |
| O=S(=O)(NCCNc1nccc(-n2cnc3ccccc32)n1)c1ccc(Cl)cc1 | 79.4% (inactive) |
| COC(=O)C1(C)CCC[C@]2(C)[C@H]3C[C@H]4C(C(C)C)=C[C@]3(CC[C@@H]12)[C@H]1[C@@H]4[C@@H](OC(=O)c2ccco2)CC[C@@H]1OC(=O)c1ccco1 (stereo partly drawn) | 97.8% (inactive) |
| CCCn1cnc2c(c1=N)C(c1ccc(OC)cc1)c1sc3c(C)cccc3c1O2 (stereo not drawn) | 17.8% (inactive) |
| COc1cc(-c2nn(C(C)(C)C)cc2-c2ccnc(NCCCNS(=O)(=O)c3cccc(F)c3)n2)ccc1Cl | 46.2% (inactive) |
| CC1(C)CC[C@]2(CN)CC[C@]3(C)C(=CC[C@@H]4[C@@]5(C)CCCNC(C)(C)[C@@H]5CC[C@]43C)[C@H]2C1 | 99.1% (inactive) |
| NC(=O)c1cccc(C#CCNC[C@H]2C[C@@H](n3ccc4c(Cl)ncnc43)[C@H](O)[C@@H]2O)c1 | 87.7% (inactive) |
| NC(N)=Nc1ccc(Oc2cccc(Nc3cccc(C(F)(F)F)c3)c2)cn1 | 33.5% (inactive) |
| O=C(CSc1nc2ccccc2c(=O)n1-c1ccccc1)Nc1cccc(C(=O)/C=C/c2ccccc2)c1 | 75.6% (inactive) |
| COc1ccc(/C(N)=N/C(N)=N/c2nc3ccccc3s2)cc1 | 23.5% (inactive) |
| Cc1cccc(/C=C/C(=O)Nc2ncc(Cc3cccc(C)c3)s2)c1 | 8.11% (active) |
| COc1c(N2CC3CCCNC3C2)c(F)cc2c(=O)c(C(=O)N/N=C/c3ccc(Br)cc3)cn(C3CC3)c12 (stereo not drawn) | 103% (inactive) |
| Nc1nc(Nc2ccccc2SSc2ccccc2Nc2nc(N)nc(-c3ccc4ccccc4c3)n2)nc(-c2ccc3ccccc3c2)n1 | 45.9% (inactive) |
